Data as given in ChEMBL document CHEMBL4513216, “Probing the Open Global Health Chemical Diversity Library for Multistage-Active Starting Points for Next-Generation Antimalarials” (ACS Infect Dis, 2020).
Hit rate of the full screen: of about 69,000 compounds, about 8,600 (12%) showed an effect of 50% or more. For the sample, strong results were picked, then their nearest neighbours and some compounds at random.

What follows are compounds tested on Plasmodium berghei (assay: Screen against P. berghei liver stage (PbLuc), transformed with Luciferase, at 10uM). Conditions: tested at 10 uM.
Assay type: functional, HepG2
CN(C)CCO[C@H]1CN(Cc2cccc(C#N)c2)[C@@H]2COC[C@H]12 was tested, and the INHIBITION was -46.9%. O=C(CN1C[C@H]2CC(OCc3ccccc3)C[C@H]2C1)N1CCOCC1 (stereo partly specified) was tested, and the INHIBITION was -2.09%. With CCCC(=O)N(CCN1CCOCC1)c1nc2c(OC)ccc(C)c2s1 the INHIBITION was -0.473%. In the case of O=C1NCCN1CCNCC1(O)CCCN(CCC2CCCCC2)C1=O (stereo unspecified), the INHIBITION is reported as -48.7%. Work on CNC(=O)NC1CC2(CCNCC2)c2ccc(C)cc21 (stereo unspecified) yielded an INHIBITION of 63%. For CC(=O)c1ccc(C(=O)N2C[C@@H](CN3CCCC3)[C@@H](CO)C2)cc1, the INHIBITION was 32.5%. In the case of CCN1C(=O)CCCC12CCCN(C(=O)c1sccc1C)C2 (stereo unspecified), the INHIBITION is reported as -17.1%. CCSCCC(=O)NS(=O)(=O)c1ccc2c(c1)OCCO2 was tested, and the INHIBITION was 41.9%. In the case of CC(C)NC(=O)Cn1cc(-c2ccccc2)cn1, the INHIBITION is reported as -16.7%. With O=C(c1coc(COc2ccccc2F)n1)N1CCC[C@H]1CO the INHIBITION was 2.611%. With Cc1cnc(N2CCC3(CCN(CC4CCCC4)C3=O)CC2)nc1 the INHIBITION was -9.74%. For Cc1cc(C)c(CNC(=O)N2CCN(c3ccccn3)CC2)c(=O)[nH]1, the INHIBITION was 9.4%. Compound Cc1nn(C)c(C)c1C1CCCN1C(=O)c1cc(C(N)=O)cs1 (stereo unspecified) has an INHIBITION of -11.2%. In the case of CC(C)(C)c1cn2c(n1)C(CNCc1cnn3ccccc13)CCC2 (stereo unspecified), the INHIBITION is reported as 51.1%. Cc1cnn(CC2CN(c3ncnc4c3CCC4)CCO2)c1 (stereo unspecified) gave an INHIBITION of 63%. Work on CC1CCCCN1CCNC(=O)NCc1ccc(C#N)cc1F (stereo unspecified) yielded an INHIBITION of 50.7%. Compound CCc1nc2ccccc2n1C(CC)C(=O)N(C)CCc1noc(C)n1 (stereo unspecified) has an INHIBITION of -4.12%. O=S(=O)(NCC1(c2cccs2)CCOCC1)c1cccnc1 was tested, and the INHIBITION was -115%. CC(C)NC(=O)N1CCN(CC2CC2)CC2(CNC(=O)C2)C1 (stereo unspecified) was tested, and the INHIBITION was 69.6%. Compound CS(=O)(=O)N1C[C@H]2CCC[C@@]2(COCC2CCOCC2)C1 has an INHIBITION of 5.36%. For CC(=O)N1CCN(Cc2ccc3c(c2)OCCO3)CC(O)C1 (stereo unspecified), the INHIBITION was 15.8%. CN(C)c1ncccc1CNC(=O)N1CCCC1CN1CCCC1 (stereo unspecified) showed an INHIBITION of 57.8%. For COc1ccccc1CN(CC1CCCO1)C(=O)c1cc(C)n[nH]1 (stereo unspecified), the INHIBITION was -11.3%. With CS(=O)(=O)N1CCC(c2nc3ccc(-c4cccc(F)c4)cn3n2)CC1 the INHIBITION was 58.3%. Compound CC(C)OCCS(=O)(=O)N1CCN(Cc2cccn2C)CC1 has an INHIBITION of 4.1%. Compound Cc1c(CN2CCCC(C(=O)CCc3ccccc3)C2)cc(C#N)n1C (stereo unspecified) has an INHIBITION of 19.4%. COc1cccc(C(C)Nc2ncnc3c2NC(=O)CN3)c1 (stereo unspecified) showed an INHIBITION of 45.8%. CCNc1nnc(SCC(=O)N2CCN(Cc3ccc(Cl)s3)CC2)s1 gave an INHIBITION of 40.5%. Compound CCc1cc(N2CCC(N3CCSCC3)CC2)n2nccc2n1 has an INHIBITION of 35%. In the case of CCOc1ccccc1N1CCN(C(=O)NCc2cc[nH]n2)CC1, the INHIBITION is reported as 49.8%. COc1cc2c(cc1OC)CN(C(=O)NCC1CCCO1)CC2 (stereo unspecified) was tested, and the INHIBITION was 18.9%. In the case of CN(Cc1cc[nH]n1)C(=O)c1cccc(CCC(C)(C)O)c1, the INHIBITION is reported as 34.1%. Work on c1ncn(CC2CN(CC3CCCCC3)CCO2)n1 (stereo unspecified) yielded an INHIBITION of 25.4%. For CCN(CC)C(=O)[C@@H]1C[C@H](n2cc(-c3cccc(OC)c3)nn2)CN1, the INHIBITION was 16.9%. Work on O=C(Cc1nc(-c2ccncc2)n[nH]1)NCCCN1CCOCC1 yielded an INHIBITION of 66.3%. CCC1=N[C@@]2(CC[C@@H]3CN(CC4CC4)C[C@@H]32)C(=O)N1CC1CC1 was tested, and the INHIBITION was 30.3%. Compound O=C(c1ccoc1)N1CCC2(C1)CN(c1ncc(F)cn1)C2 has an INHIBITION of -0.813%. CN1CC(c2ccccc2)CC12CCN(C(=O)c1ccncc1)CC2 (stereo unspecified) showed an INHIBITION of 7.6%. CCC(CO)NC(=O)c1ccc2ccc(N(C)CC3CC3)n2c1 (stereo unspecified) was tested, and the INHIBITION was -24.3%. For Cc1ccc(CN2CCn3cc(CNC(=O)c4cnn(C)c4)nc3C2)s1, the INHIBITION was 16.8%. For Cn1ncc2c(NC3CN4CCC3CC4)nc(-c3ccncc3)nc21 (stereo unspecified), the INHIBITION was 53.2%. CC(C)(C)C(=O)N1C[C@H](c2ccsc2)[C@H]2CN(C3CCCC3)CC[C@H]21 was tested, and the INHIBITION was 34.1%. Compound CC(C)(C)OC(=O)NCCc1csc(N2CCCC2)n1 has an INHIBITION of 65.4%. Compound Cc1ccc(CN2CCc3c(nc4cc(C5CC5)nn4c3O)C2)s1 has an INHIBITION of 44.3%. CN(CC(=O)N1CCOCC(CO)C1)Cc1ccccn1 (stereo unspecified) was tested, and the INHIBITION was 19.5%. In the case of COc1ccc(C2=NOC(CO)C2)cc1 (stereo unspecified), the INHIBITION is reported as 35.8%. For Cc1cc2ccccc2n1CC(=O)NCC(=O)N1CCOCC1, the INHIBITION was 8.41%. Work on CCN(Cc1nc2c(cnn2C)c(=O)[nH]1)Cc1cccs1 yielded an INHIBITION of 44.6%. For CCC(C)(CNC(=O)c1ccon1)NC(=O)c1ccon1 (stereo unspecified), the INHIBITION was -13.7%. Compound CCO[C@H]1CCN(S(=O)(=O)c2cn(C)cn2)[C@H]1Cc1ccccc1 has an INHIBITION of -55.5%. O=C(c1cccnc1)N1CCC2(CC1)CC(Oc1ccccc1)CO2 (stereo unspecified) showed an INHIBITION of 34.4%. Compound O[C@@H]1CCN(CC2CCOC2)[C@H]1Cc1cccnc1 (stereo partly specified) has an INHIBITION of 23.1%. Compound CCc1nc(CN2CC(C(=O)OC)O[C@H](C)C2)cs1 (stereo partly specified) has an INHIBITION of 30.3%. With CC(=O)N1CCC2(C=C(C(=O)NC3CC3)c3ccccc32)CC1 the INHIBITION was -25.8%. COc1cccc(CN2C[C@@H]3COC[C@]3(CN3CCOCC3)C2)c1 showed an INHIBITION of 29.9%. Compound CN(C)c1cc(C(=O)N2CCCCC2)ccn1 has an INHIBITION of 2.7%.
